# Screening data (PubChem)
# The list is not random: actives were taken first. Their share in the collection is about 12%.
# BAZ2B block = inhibitors of human BAZ2B bromodomain | Q9UIF8 | AlphaScreen BAZ2B-H3K14Ac peptide displacement | Potency, µM (top dose mostly 114 µM), for the others: top-dose activity change, negative = inhibition, hits mostly inhibitors | 4.4% of 360,000 active | AID 504333; also: % is scaled to controls: 0 for no effect and ±100 for the full control effect; nearly all actives have a fitted effect of over 60% in size
#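 BAZ2B 50 nM plus b-H3(5-23)K14Ac 50 nM, PBS pH 7.4/0.01% Tween-20, 30 min RT; compound added (max 110 uM), 30 min RT; streptavidin donor/Ni-chelate acceptor beads 10 ug/mL final, 20 min dark; AlphaScreen read.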
# Sfp inh = Sfp phosphopantetheinyl transferase inhibition | Q9F4F7 | Biochemical Sfp PPTase activity, qHTS | Potency, µM, without a hit: largest response in the series, negative = inhibition, usual class: inhibitors | 3.5% of 310,000 active;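 also: the enzyme is Sfp with the accession as filed and its product quenches rhodamine fluorescence; 0% = enzyme reaction without inhibitor and -100% = no enzyme wells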
#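 Compounds were incubated with enzyme (final 15 nM) for 15 min at room temperature before substrate addition started the reaction. Fluorescence at 525 nm excitation, 598 nm emission was recorded immediately and after 30 minutes.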
# G9a block = G9a (human) methyltransferase inhibition | Potency, µM (titrated, usually from 102 µM), for inactives: at the top dose activity, negative = inhibition, hits mostly inhibitors | 8.8% of 350,000 active | G9a H3K9 monomethylation, AlphaScreen, 2 h | AID 504332; also: % is scaled to controls: 0 for no effect and ±100 for the full control effect; nearly all actives have a fitted effect of over 75% in size
#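 Compounds were preincubated with 20 nM G9a for 15 min, after which biotinylated H3K9 peptide (500 nM) and SAM (20 uM) started a 2 h room-temperature reaction. Monomethylated product was quantified by antibody-based AlphaScreen chemiluminescence.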
# JMJD2A Tudor = inhibitors of human JMJD2A Tudor domain; O75164; AlphaScreen JMJD2A-Tudor / H3K4me3 peptide binding; Potency, µM (doses to about 114 µM), for the others: at the highest dose activity change, negative = inhibition, actives largely listed as inhibitors; 4.4% of 390,000 active; AID 504339; also: % is scaled to controls: 0 for no effect and ±100 for the full control effect; nearly all actives have a fitted effect of over 50% in size
# Target sequence (O75164 whole entry, looked up, the tested form may be a part): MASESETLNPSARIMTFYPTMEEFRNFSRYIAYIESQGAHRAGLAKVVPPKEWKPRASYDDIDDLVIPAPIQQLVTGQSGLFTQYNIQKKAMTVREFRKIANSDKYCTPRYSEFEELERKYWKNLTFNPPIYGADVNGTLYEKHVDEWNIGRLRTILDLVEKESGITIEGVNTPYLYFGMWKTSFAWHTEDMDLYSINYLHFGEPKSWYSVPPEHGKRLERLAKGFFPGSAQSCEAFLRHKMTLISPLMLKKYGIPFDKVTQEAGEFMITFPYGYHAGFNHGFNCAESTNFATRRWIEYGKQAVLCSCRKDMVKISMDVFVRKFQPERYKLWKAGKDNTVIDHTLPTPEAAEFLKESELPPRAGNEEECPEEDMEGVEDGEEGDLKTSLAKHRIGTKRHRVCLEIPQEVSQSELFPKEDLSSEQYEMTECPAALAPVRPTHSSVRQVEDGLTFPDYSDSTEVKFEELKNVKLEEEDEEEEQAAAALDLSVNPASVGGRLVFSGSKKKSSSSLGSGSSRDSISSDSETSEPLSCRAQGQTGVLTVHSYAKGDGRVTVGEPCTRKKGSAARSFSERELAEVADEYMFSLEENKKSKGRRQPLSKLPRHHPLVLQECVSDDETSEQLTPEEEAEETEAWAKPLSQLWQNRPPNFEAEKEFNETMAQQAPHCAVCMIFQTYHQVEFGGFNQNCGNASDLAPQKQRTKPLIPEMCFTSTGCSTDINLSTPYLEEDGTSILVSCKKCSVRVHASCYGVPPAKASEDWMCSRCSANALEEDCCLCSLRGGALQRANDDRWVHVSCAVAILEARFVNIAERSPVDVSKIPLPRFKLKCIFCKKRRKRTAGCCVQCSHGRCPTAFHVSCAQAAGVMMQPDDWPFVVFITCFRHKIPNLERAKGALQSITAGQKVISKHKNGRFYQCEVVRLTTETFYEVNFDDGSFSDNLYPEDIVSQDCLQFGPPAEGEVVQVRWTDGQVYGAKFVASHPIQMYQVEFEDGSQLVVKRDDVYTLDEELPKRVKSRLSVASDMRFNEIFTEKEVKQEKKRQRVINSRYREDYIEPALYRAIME
# HP1b binding inh = inhibitors of HP1-beta chromodomain binding to methylated histone tails; AlphaScreen HP1-beta / biotin-H3K9me3 peptide binding; 0.56% of 390,000 active; Potency, µM (highest dose often 114 µM), inactives show at the highest dose activity change, negative = inhibition, actives largely listed as inhibitors; AID 540317; P83916; also: nearly all actives have a fitted effect of over 70% in size
#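 Compound inhibition of the preformed complex between 50 nM HP1-beta and 50 nM biotinylated H3K9me3 peptide was read by AlphaScreen. Buffer was PBS pH 7.4 with 0.01% Tween-20. Incubations ran 30 min at room temperature, with 10 ug/mL donor/acceptor beads.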
# The depositor's hits bear a star; ? = inconclusive; . = no result given; ! = not confirmed by another sample; [ ] = remark or other dose. Calls follow the shape of the dose curve; as a rule, active = well fitted curve in the direction sought with a large enough effect; inconclusive = small, poorly fitted or top-dose-only effect, or another doubt; inactive = no such curve, though single readings can be large; an effect the other way counts as inactive or inconclusive. Potency is read from the fitted curve at half-maximal effect.
SMILES,BAZ2B block,Sfp inh,G9a block,JMJD2A Tudor,HP1b binding inh
CCC[n+]1c(C)sc2c(OC)ccc(OC)c21,5%,4µM*,25µM*,16µM*,40%
Cc1ccc(S(=O)(=O)NCCCNS(C)(=O)=O)cc1,13%,16%,11%[59 µM],-1%,35%
O=c1[nH]c2ccc(Br)cc2o1,.,.,.,-13%,8%[57 µM]
O=C1C2C3C=CC(C3=C(c3ccccc3)c3ccccc3)C2C(=O)N1Cc1ccccc1 (centres undefined),-8%,50µM*,40µM*,-18%,25%
CCN(C(=O)c1coc(=O)c(Br)c1)c1ccc2c(c1)OCO2,50µM*,45µM*,20µM*,50µM*,-26%
O=c1/c(=C/c2ccco2)sc2n1CN(c1ccccc1)CN=2,-6%,2%,13µM*,-18%,0%
COc1cc(C(=O)NCC(c2ccco2)N2CCc3ccccc32)cc(OC)c1OC (centres undefined),79µM*,.,50µM*,?,-26%
COc1ccc(CN2CCN(CCCc3ccccc3)C(CCO)C2)c(OC)c1 (centres undefined),0%,-1%,12%,-23%,16%
C=C(C)C(=O)Nc1cccc(C2=NOC3(C2)C[C@@H](C(N)=O)N(C(=O)CC(c2ccccc2)c2ccccc2)C3)c1 (some centres undefined),13µM*,1%,?,20µM*,20µM*
Cc1cc(C)c(Cc2c(C)nc3c(C(=O)NCc4ccco4)cnn3c2C)c(C)c1,-8%,56µM*,?,?,-8%
Nn1cnnc1N/N=C/c1cc(Br)cc(Br)c1O,32µM*,10%,24%[2.33 µM],89µM*,36%
COC(=O)c1ccc(CSc2ccc3nnc(-c4ccc(OC)cc4)n3n2)o1,-6%,11%,-9%[59 µM],.,.
CCCN1CCN(CCCNC(=S)Nc2ccc(OC)cc2)CC1,-4%,14%,-16%[59 µM],1%[57.1 µM],45%
CCOc1cc(-c2nnc(SCC(=O)NCc3ccccc3)nc2-c2ccc(OC)c(OCC)c2)ccc1OC,50µM*,.,7.9µM*,?,7%
Cc1nc2ccccn2c(=O)c1CCN1CCC(C(=O)c2ccc(F)cc2)CC1,8%,8%,13%[59 µM],-3%,42%
N=c1c2c(-c3ccccc3)c(-c3ccccc3)n(Cc3ccco3)c2ncn1Cc1ccco1,25µM*,35µM*,?,50µM*,?
N#C/C(=C\c1ccc(-c2ccc(C(=O)O)cc2)o1)C(=O)NCC1CCCO1 (centres undefined),?,4%,10µM*,-17%,8%
CCn1c(SCc2ccc(Cl)c(Cl)c2)nnc1C(C)NC(=O)c1ccc(OC)cc1 (centres undefined),?,27%,22%[59 µM],-13%,12%
CCOC(=O)c1c(NC(=O)COc2ccccc2Br)sc2c1CCCCC2,14%,.,10µM*,-5%,-6%
Cc1cccc(OCc2nnc(N)s2)c1,7%,6%,-7%[59 µM],?,-10%
COc1ccc(-c2csc(N(CCCN(C)C)C(=O)c3ccc(C(C)(C)C)cc3)n2)cc1,?,2%,?,?,-13%
COc1ccc(OC)c(CN2CCCCCC2)c1,79µM*,10%,45µM*,14µM*,?
COc1ccc(CC(=O)Nc2ccc(C(C)=O)cc2)cc1,?,50µM*,11%[12.7 µM],-10%,44%
CCn1c(SCC(=O)N/N=C/C=C/c2ccco2)nnc1-c1ccccc1,?,-29%,16µM*,?,-11%
CC1=C(C(=O)OC(C)C)C(c2ccc(Cl)cc2)n2c(s/c(=C\c3ccc(OCC(=O)O)cc3)c2=O)=N1 (centres undefined),45µM*,-3%,?,?,?
SMILES,BAZ2B block,Sfp inh,G9a block,JMJD2A Tudor,HP1b binding inh
Cn1c(CCN2CCOCC2)nc2cc(NC(=O)COc3ccccc3)ccc21,-5%,9%,-33%,-16%,10%
CC(C)(C)OC(=O)C[C@H]1C/C=C\C[C@@H](CC(=O)N[C@@H](CO)Cc2ccccc2)C(=O)N2CCC[C@H]2COC1=O,.,.,.,0%,54%
O=C(N/N=C/c1cc2c(cc1Br)OCO2)c1ccccn1,-31%,-9%,1%,-28%,9%
Cc1noc(C)c1-c1nc(NCc2cccs2)c2ccccc2n1,.,71µM*,-46%[0.501 µM],.,.
Oc1c(Br)cc(Br)cc1/C=N/c1nccs1,?,.,1.6µM*,-23%,20%
CC1CCCN(Cc2ccc(OCc3ccccc3)cc2)C1 (centres undefined),12%,10%,.,-22%,30%
COc1ccccc1-c1nc(C#N)c(N2CCCCCC2)o1,?,?,45µM*,?,-43%
COc1cc2c(cc1OC)C1(CCCCC1)CN(C)C2,-31%,-28%,-4%[59 µM],-6%,41%
C=CCNC(=S)NNC(=O)COc1ccc(Cl)cc1Cl,10%,-8%,10µM*,?,1%
CCOC(=O)c1c(C)[nH]sc1=S,-3%,?,3.5µM*,25µM*,?
CCOC(=O)c1ccc(NC(=O)N2CCN(c3ccccc3OC)CC2)cc1,-28%,-1%,0%,79µM*,-6%
CCNC(=O)C1CC(=O)N(Cc2ccc3c(c2)OCO3)C(=Nc2ccc(OCC)cc2)S1 (centres undefined),50µM*,3%,0%[12.7 µM],-1%,32%
COc1ccc2[nH]c3c(c2c1)CCN1C(=O)N([C@@H](C)C(=O)NCCc2ccc(F)cc2)C(=O)[C@]31C,?,9%,50µM*,?,-8%
Nc1c(Cl)cc(C2=NCCn3nc4cc([N+](=O)[O-])ccc4c32)cc1Cl,-37%,.,22%[2.33 µM],?,6%
O=C(Nc1ccc(O)c2c(=O)cc(-c3ccccc3Cl)oc12)c1ccc(Cl)c(Cl)c1,-1%,79µM*!,-23%[12.7 µM],-10%,47%
O=C(CSc1nnc(C2CC2)n1Cc1ccccc1)N1CCN(S(=O)(=O)c2ccccc2)CC1,0%,-5%,-6%[59 µM],-12%,24%
O=S(=O)(Nc1cccc(Br)c1)c1cccc2nsnc12,-29%,-1%,.,-31%,-2%
CCCn1c(N)c(C(=O)CSc2nc(C)nc3sc(C)c(C)c23)c(=O)[nH]c1=O,-11%,.,22µM*,-16%,30%
COC(=O)C1=C(C(=O)OC)SC(=C2C(=S)C(C)(C)N(C(=O)C3CC3)c3ccccc32)S1,8.9µM*,-12%,1.6µM*,6.3µM*,7.1µM*
O=C(COc1ccc(Cl)cc1Cl)NNC(=S)Nc1ccc(F)cc1,-3%,25%,11µM*,-24%,-12%
COc1ccc(-n2nc(C(=O)NCC(=O)NCCN(C)C)c3ccccc3c2=O)cc1,3%,7%,21%,-7%,46%
O=C(Oc1cccc2ccccc12)c1ccco1,5%,-7%,?,16%,58%
Fc1ccc(Nc2ncnc3c2nc2n3CCCC2)cc1,-5%,.,4%[59 µM],1%,30%
CC1(C)CC(=O)C2=C(C1)Nc1ccccc1NC2,-13%,10%,7%,-3%,52%
COc1ccc(C(=O)NCC(=O)N/N=C/C(C)=C/c2ccccc2)cc1OC,0%,2%,-2%,-13%,28%
